# From PubChem BioAssay (EPA / NIEHS)
# Records with an inconclusive call do not appear. Active and inactive are the calls of the source. Rule for the calls, unless noted: active = hit-call score of the fitted dose curve at least 0.9, where 1 is the maximum; inactive = score below 0.9.
# Assay: CCTE_Shafer_MEA_dev_AB: CCTE's Alamar Blue Assay for Cytotoxicity in the Neural Network Formation Assay, Shafer Lab (AID 2284083; active = hit-call score of the fitted dose curve at least 0.9, where 1 is the maximum;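 note: resazurin reduction fluorescence as viability of cultured neurons; twelve days of exposure from plating with re-dosing on DIV 5 and 9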)
# Summary of the method: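 Cytotoxicity companion to the developmental MEA: primary rat cortical neurons, 12-day exposure starting day 0, compound refreshed DIV 5 and 9; resazurin fluorescence, fitted against DMSO vehicle.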
Structure (SMILES),outcome,AC50
OCCCCC(F)(F)C(F)(F)C(F)(F)C(F)(F)F,inactive,–
C=CC(=O)OCC(F)(F)C(F)(F)C(F)(F)COC(=O)C=C,–,7.96 µM (active)
OCC(F)(F)C(F)(F)C(F)(F)C(F)(F)C(F)(F)C(F)(F)C(F)(F)C(F)(F)CO,–,24.4 µM (active)
C=CC(=O)OCCC(F)(F)C(F)(F)C(F)(F)C(F)(F)F,–,21.8 µM (active)
CCN(CCO)S(=O)(=O)C(F)(F)C(F)(F)C(F)(F)C(F)(F)C(F)(F)C(F)(F)C(F)(F)C(F)(F)F,inactive,–

# Assay: CCTE_Shafer_MEA_dev_mutual_information_norm: CCTE's Neural Network Formation Assay for Mutual Information Normalization, Shafer Lab (AID 2284091);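 for AC50: mutual information between electrodes summarised as area under curve across four recording days; potency is for a decrease in mutual information relative to DMSO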
# Summary of the method: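 Neurons from rat cortex were seeded at 1.5 x 10^5 cells/well onto PEI-coated MEAs in a laminin drop, then exposed to compound from day 0 for twelve days. Network recordings on four days gave mutual information, summarised by AUC relative to DMSO.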
Structure (SMILES),outcome,AC50
O=S(=O)(O)CCC(F)(F)C(F)(F)C(F)(F)C(F)(F)C(F)(F)C(F)(F)C(F)(F)C(F)(F)F,inactive,–
OCC(F)(F)C(F)(F)C(F)(F)C(F)(F)C(F)(F)C(F)(F)CO,inactive,–
OCCCCC(F)(F)C(F)(F)C(F)(F)C(F)(F)F,inactive,–
OC(O)C(F)(F)C(F)(F)F,inactive,–
O=C(O)C(F)(F)C(F)(F)C(F)(F)OC(F)(F)F,inactive,–
C=CC(=O)OCC(F)(F)C(F)(F)C(F)(F)COC(=O)C=C,–,1.73 µM (active)
FC(F)(F)C(F)(F)C(F)(F)C(F)(F)C(F)(F)C(F)(F)C(F)(F)CCI,inactive,–
OCC(O)CC(F)(F)C(F)(F)C(F)(F)C(F)(F)F (centres undefined),inactive,–
NC(=O)C(F)(F)C(F)(F)C(F)(F)F,inactive,–
CNS(=O)(=O)C(F)(F)C(F)(F)C(F)(F)C(F)(F)C(F)(F)C(F)(F)C(F)(F)C(F)(F)F,inactive,–
NC(O)(C(F)(F)F)C(F)(F)F,inactive,–
NC(=O)C(F)(F)C(F)(F)C(F)(F)C(F)(F)C(N)=O,inactive,–
OCC(F)(F)C(F)(F)C(F)(F)C(F)(F)C(F)(F)C(F)(F)C(F)(F)C(F)(F)CO,inactive,–
NC(=O)C(F)(F)C(F)(F)C(F)(F)C(F)F,inactive,–
C=CC(=O)OCCC(F)(F)C(F)(F)C(F)(F)C(F)(F)F,inactive,–
CCN(CCO)S(=O)(=O)C(F)(F)C(F)(F)C(F)(F)C(F)(F)C(F)(F)C(F)(F)C(F)(F)C(F)(F)F,inactive,–
OCC(F)(F)C(F)(F)C(F)(F)CO,inactive,–
CO[Si](C)(CCC(F)(F)C(F)(F)C(F)(F)C(F)(F)C(F)(F)C(F)(F)F)OC,inactive,–
O=S(=O)(O)CCC(F)(F)C(F)(F)C(F)(F)C(F)(F)F,inactive,–
